About 79,000 compounds went through this panel and 15% of them were active in at least one assay; those are over-represented in the sample as a whole. Cut-off read from the data, not from the text of the source: active = growth inhibition above about 70%; inactive = the rest.
What was measured:
[1] = NCI Yeast Anticancer Drug Screen. Data for the rad50 strain (AID 155);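 note: 0% = growth of vehicle-only cultures of the same strain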; conditions: S. cerevisiae rad50 strain growth inhibition; at 50.0 µM; active compounds read high
How it was run: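 DNA repair mutant yeast, compound exposure, growth read-out; inhibition is taken relative to vehicle.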

[2] = NCI Yeast Anticancer Drug Screen. Data for the mec2-1 strain (AID 157); conditions: S. cerevisiae mec2-1 strain, at 50.0 µM, active compounds read high
How it was run: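 Strain: mec2-1 (DNA repair/cell cycle alteration). Compound exposure, then growth measured; inhibition expressed relative to vehicle.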

[3] = NCI Yeast Anticancer Drug Screen. Data for the sgs1 mgt1 strain (AID 161);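 note: 0% = growth of cultures given vehicle only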; conditions: S. cerevisiae sgs1 mgt1 strain, at 50.0 µM, active compounds read high
How it was run: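 Genetically altered yeast, compound exposure, growth inhibition relative to vehicle.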

[4] = NCI Yeast Anticancer Drug Screen. Data for the cln2 rad14 strain (AID 165);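 note: 0% = growth equal to vehicle treated cultures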; conditions: S. cerevisiae cln2 rad14 strain, at 50.0 µM, active compounds read high
How it was run: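 Compounds are applied to the cln2 rad14 yeast strain, and growth is then compared with that of vehicle-treated cultures to give inhibition.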

[5] = NCI Yeast Anticancer Drug Screen. Data for the bub3 strain (AID 167); conditions: S. cerevisiae bub3 mutant strain, at 50.0 µM, active compounds read high
How it was run: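 In this screen, a yeast mutant lacking normal mitotic checkpoint function is challenged with compound. Relative growth versus vehicle gives the inhibition value.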

[6] = NCI Yeast Anticancer Drug Screen. Data for the mlh1 rad18 strain (AID 175); conditions: S. cerevisiae mlh1 rad18 strain growth inhibition; at 50.0 µM; active compounds read high
How it was run: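 Read-out is yeast growth inhibition, calculated against vehicle-only controls. The compound was applied to a strain engineered with DNA damage repair alterations.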

Measured: growth inhibition

N#C/C(=C\c1ccccc1Cl)C(N)=S
inactive: [1] 10.6% | [2] 11.2% | [3] 1.15% | [4] 8% | [5] -27.4% | [6] 6.05%

Nc1nc2c(c(-c3ccc(F)cc3)n1)COC/C2=C\c1ccc(F)cc1
inactive: [1] 31.5% | [2] 24% | [3] 15.2% | [4] 22.1% | [5] 40.8% | [6] 19.6%

CCNc1nc2c(ncn2C2CC(O)C(COP(=O)(O)O)O2)c(=O)[nH]1 (stereo unspecified)
inactive: [1] 18.9% | [2] 15.2% | [3] 27.3% | [4] 11.8% | [5] 13.2% | [6] -16.1%

Nc1ncnc2c1S(=O)(=O)NCN2
inactive: [1] 5.05% | [2] -15.8% | [3] 0.45% | [4] -17.3% | [5] -3.15% | [6] -11.7%

CC(=O)NN(C)C(C)=O
inactive: [1] 6% | [2] 27.3% | [3] -4.2% | [4] 12.4% | [5] 15.9% | [6] 10.5%

CC(C)(C)OC(=O)Cc1c[nH]c2ccccc12
inactive: [1] -38.2% | [2] -27.1% | [3] -9.45% | [4] -19.1% | [5] -27.6% | [6] -41.1%

CCC(C)C(O)CC (stereo unspecified)
inactive: [1] -9.5% | [2] -8.55% | [3] 2.3% | [4] 19.4% | [5] 7.6% | [6] -16.2%

CC1COC(c2cc3c(cc2Cl)OCO3)O1 (stereo unspecified)
inactive: [1] -12.4% | [2] -2.4% | [3] -20.3% | [4] -10.9% | [5] -26.6% | [6] -0.4%

C1=C/CCC2OC2CC/C=C/CC/1 (stereo unspecified)
inactive: [1] -9.8% | [2] -55.2% | [3] -24.8% | [4] 11.8% | [5] -29.2% | [6] -4.2%

Cc1nnc(N)c(C#N)c1C
inactive: [1] -8.45% | [2] 2.3% | [3] 16.6% | [4] -56.9% | [5] 4.45% | [6] -1.85%

CCN(CC)C(=O)COc1ccc(Cl)c(C)c1
inactive: [1] 9.5% | [2] 3.45% | [3] 6.4% | [4] 27.6% | [5] 33.6% | [6] 19.4%

NC1=NN(S(=O)(=O)c2ccc(Cl)cc2)CC1
inactive: [1] -14.7% | [2] -6.25% | [3] -8.75% | [4] -21.7% | [5] -3.3% | [6] 5.95%

COc1ccc(OC)c(/C=C2/C(=O)N(c3ccccc3)N=C2C)c1
inactive: [1] -7.55% | [2] -1.25% | [3] 5.6% | [4] -1.85% | [5] 15.5% | [6] 4.75%

Clc1ccc2nc[nH]c2c1
inactive: [1] 10.1% | [2] 10.1% | [3] 4.5% | [4] 0.7% | [5] 5.9% | [6] 18.2%

Cc1nc(C)c(N2CCN(S(=O)(=O)N(Cc3ccccc3)Cc3ccccc3)CC2)c(=O)[nH]1
inactive: [1] -22.7% | [2] -5.95% | [3] -32.3% | [4] 3.85% | [5] -5.65% | [6] 4.2%

CCOC(=O)CN=C1NNS(=O)(=O)c2ccccc21
inactive: [1] 3.55% | [2] -17.4% | [3] -10.2% | [4] 28.4% | [5] -23.1% | [6] 6.35%

CC(=O)c1ccc(N2CCCCC2)cc1
inactive: [1] -7.8% | [2] -12.2% | [3] 4.55% | [4] -3.1% | [5] 40% | [6] -14.4%

CCN(CCOC(=O)Nc1ccc(Cl)cc1)C(=O)Nc1ccc(Cl)cc1
inactive: [1] -1.75% | [2] -36.8% | [3] 16.4% | [4] 2.8% | [5] -8.55% | [6] -18.2%

CC(OC(=O)Nc1ccccc1)c1ccccc1 (stereo unspecified)
inactive: [1] 37.2% | [2] 7.9% | [3] 11.9% | [4] 9.9% | [5] 9.2% | [6] 17.4%

CC1(C)CC(=O)C=C(NCCCCCCCCNC2=CC(=O)CC(C)(C)C2)C1
inactive: [1] -0.25% | [2] 19.8% | [3] 5.7% | [4] 6.45% | [5] 5% | [6] 9.8%

CC(=O)Oc1ccccc1/C=C1\N=C(c2ccccc2)OC1=O
inactive: [1] -5.25% | [2] 2.25% | [3] 1.85% | [4] -30.2% | [5] -5.25% | [6] -6.4%

c1ccc(-c2cc3nncc(-c4ccccc4)n3n2)cc1
inactive: [1] -14.9% | [2] -9.95% | [3] -7.65% | [4] 13.9% | [5] 13.3% | [6] 3.55%

CC(=O)c1cc2c(cc1C)C(C)(C)CCC2
inactive: [1] 8.45% | [2] 14.2% | [3] 3.1% | [4] -47.7% | [5] -16.4% | [6] 13.1%

CC(C)(C)C1=CC(=N/S(=O)(=O)c2ccccc2)/C(N=[N+]=[N-])=C(Cl)C/1=N\S(=O)(=O)c1ccccc1
inactive: [1] 54.8% | [2] 27.4% | [3] 48.2% | [4] 14% | [5] 23.6% | [6] 39%

C/C=C/Cc1ccccc1O
inactive: [1] 7.1% | [2] -3.4% | [3] -5.05% | [4] -6.4% | [5] -9.2% | [6] -1.1%

CCc1cc2c(c3c1CCC3=O)CC1(Cc3ccc(C)cc3C1)C2 (stereo unspecified)
inactive: [1] -47.1% | [2] -54.5% | [3] -32.5% | [4] -21.6% | [5] -22.1% | [6] -44.7%

COc1c2c(c3ccccc3c1O)C1C=CC2C1 (stereo unspecified)
inactive: [1] 7.6% | [2] 7.6% | [3] -37.7% | [4] -5.25% | [5] 0.25% | [6] -16.3%

CC(C)(C)CNCCCBr
inactive: [1] -19.9% | [2] -4.8% | [3] -9.05% | [4] -13.3% | [5] 30.8% | [6] 8.15%

Oc1ccccc1/C=N\Sc1ccc(Br)cc1
inactive: [1] 23.9% | [2] 13.8% | [3] 22% | [4] 4.25% | [5] 3.95% | [6] 17%

O=COC(Cc1ccccc1)c1ccc2c(c1)OCO2 (stereo unspecified)
inactive: [1] 32.2% | [2] -5.2% | [3] 1.6% | [4] -7.2% | [5] 30.6% | [6] -3.05%

N#CC1(Cl)CC2CC1C1N=NN(c3ccccc3)C21 (stereo unspecified)
inactive: [1] -24.6% | [2] -15.3% | [3] -0.25% | [4] -58% | [5] 25.6% | [6] 0.75%

CN/N=C(/Cc1occc(=O)c1O)C(=O)Nc1ccc(C)c(C)c1
inactive: [1] 15.4% | [2] 7.05% | [3] -16.7% | [4] 3.15% | [5] 7.35% | [6] 18.1%

Cc1cccc(NC(=O)CC(=O)N2N=C(N3c4ccccc4Sc4ccccc43)CC2c2ccccc2)c1 (stereo unspecified)
inactive: [1] -1.85% | [2] -5.5% | [3] -10.1% | [4] -9.55% | [5] -5.35% | [6] -41.8%

CC1CC(C2=CC=CCS2)=Nc2ccccc2S1 (stereo unspecified)
inactive: [1] -8.25% | [2] -16.2% | [3] 33.5% | [4] 19.9% | [5] 5.3% | [6] 18.8%

Cc1cc(C)c2c(-c3ccccc3)cc(=O)[nH]c2c1
inactive: [1] -33% | [2] -16.1% | [3] -29.4% | [4] -3.55% | [5] -33.7% | [6] -51.1%

Clc1ccc(C=NC23CC4CC(CC(C4)C2)C3)cc1Cl
inactive: [1] -19.1% | [2] -24.1% | [3] -16.2% | [4] 17.6% | [5] 7.55% | [6] 12%

COc1ccc2c(c1)C(N)=C(c1ccccc1OC)C2=O
inactive: [1] -8.45% | [2] 3.9% | [3] 4.95% | [4] -8.15% | [5] -7.4% | [6] -38.5%

Cc1c(C(=O)CC(=O)C(=O)NC2C3CC4CC(C3)CC2C4)[n+](=O)c2ccccc2n1[O-] (stereo unspecified)
inactive: [1] -11.1% | [2] 0.8% | [3] -26.7% | [4] 16.3% | [5] -9.8% | [6] -20.4%

COc1ccc(CNc2ccccc2)cc1OC
inactive: [1] -6% | [2] 7.95% | [3] -3% | [4] -33.6% | [5] -9.15% | [6] -40%

CC1CNC2C(C)C3C(CC4C5CCC6CC(N=Cc7ccccc7O)CCC6(C)C5CCC43C)OC2(O)C1 (stereo unspecified)
inactive: [1] 25.8% | [2] -6.2% | [3] -4.3% | [4] -3.95% | [5] 0.3% | [6] 0.55%

CCOC(=O)c1c(C)cc2ccccn12
inactive: [1] -11.4% | [2] -12.4% | [3] 0.05% | [4] -26.7% | [5] 8.3% | [6] 11.2%
